Screening results (PubChem BioAssay)
BAZ2B block – BAZ2B (human) inhibition; Q9UIF8; AlphaScreen BAZ2B-H3K14Ac peptide displacement; Potency, µM (doses to about 114 µM), for the others: at the highest dose activity change, negative = inhibition, actives largely listed as inhibitors; actives 4.4% (n = 360,000); AID 504333; also: % is scaled to controls: 0 for no effect and ±100 for the full control effect; nearly all actives have a fitted effect of over 60% in size
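AlphaScreen luminescence quantifies BAZ2B engagement of H3K14Ac peptide; the protein and biotinylated peptide are both at 50 nM final, buffer PBS pH 7.4 with 0.01% Tween-20, all steps at room temperature.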
HP1b chromo inh – blocks HP1-beta chromodomain binding to methylated histone tails; AlphaScreen HP1-beta / biotin-H3K9me3 peptide binding; actives 0.56% (n = 390,000); Potency, µM (highest dose often 114 µM), for the others: at the highest dose activity change, negative = inhibition, hits mostly inhibitors; P83916; also: nearly all actives have a fitted effect of over 70% in size
Target sequence (P83916 whole entry, looked up): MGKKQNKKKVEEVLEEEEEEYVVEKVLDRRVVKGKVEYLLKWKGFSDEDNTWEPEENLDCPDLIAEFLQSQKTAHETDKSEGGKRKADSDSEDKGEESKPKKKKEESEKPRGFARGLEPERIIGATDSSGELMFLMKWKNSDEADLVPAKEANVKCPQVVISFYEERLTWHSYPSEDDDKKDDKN
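HP1-beta protein (50 nM final) preincubated 30 min at room temperature with biotinylated H3(1-18)K9me3 peptide (50 nM) in PBS pH 7.4, 0.01% Tween-20, then compound added for 30 min. AlphaScreen streptavidin donor/nickel chelate acceptor beads (10 ug/mL final), 30 min dark, luminescence read.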
L3MBTL1 block – blocks human L3MBTL1. AID 485360. AlphaScreen L3MBTL1–H3K9me1 peptide binding. Q9Y468. Potency, µM (series often up to 57.1 µM), for inactives: top-dose activity, negative = inhibition, hits mostly inhibitors. actives 0.66% (n = 230,000); also: % is scaled to controls: 0 for no effect and ±100 for the full control effect; nearly all actives have a fitted effect of over 60% in size
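Displacement of a biotinylated histone H3(1-15) peptide monomethylated at Lys9 (75 nM) from L3MBTL1 (50 nM) was measured by AlphaScreen after a 30 min room-temperature compound incubation; cefsulodin titration served as intraplate control.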
JMJD2A Tudor – JMJD2A Tudor domain (human) inhibition. O75164. AlphaScreen JMJD2A-Tudor / H3K4me3 peptide binding. Potency, µM (top dose mostly 114 µM), inactives show at the top dose activity change, negative = inhibition, hits mostly inhibitors. actives 4.4% (n = 390,000); also: % is scaled to controls: 0 for no effect and ±100 for the full control effect; nearly all actives have a fitted effect of over 50% in size
Sfp PPTase inh – blocks B. subtilis Sfp PPTase activity | Q9F4F7 | Biochemical Sfp PPTase activity, qHTS | Potency, µM, for the others: largest response in the series, negative = inhibition, hits mostly inhibitors | actives 3.5% (n = 310,000) | AID 1490;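 also: the enzyme is Sfp with the accession as filed and its product quenches rhodamine fluorescence; 0% = enzyme reaction without inhibitor and -100% = no enzyme wells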
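Compounds were incubated with enzyme (final 15 nM) for 15 min at room temperature before substrate addition started the reaction. Fluorescence at 525 nm excitation, 598 nm emission was recorded immediately and after 30 minutes.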
G9a inh – blocks human histone lysine methyltransferase G9a | Q96KQ7 | actives 8.8% (n = 350,000) | G9a H3K9 monomethylation, AlphaScreen, 2 h | Potency, µM (doses to about 102 µM), for the others: at the highest dose activity, negative = inhibition, usual class: inhibitors; also: % is scaled to controls: 0 for no effect and ±100 for the full control effect; nearly all actives have a fitted effect of over 75% in size
Target sequence (Q96KQ7 913-1193 limits assumed): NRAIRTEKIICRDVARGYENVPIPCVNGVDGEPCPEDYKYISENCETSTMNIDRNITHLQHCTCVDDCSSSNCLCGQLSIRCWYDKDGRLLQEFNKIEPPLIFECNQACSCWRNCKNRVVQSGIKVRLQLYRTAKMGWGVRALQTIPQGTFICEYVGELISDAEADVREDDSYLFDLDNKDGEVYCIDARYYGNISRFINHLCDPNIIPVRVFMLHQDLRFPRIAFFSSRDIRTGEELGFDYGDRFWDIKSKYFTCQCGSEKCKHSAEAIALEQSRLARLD
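Step 1: enzyme (final 20 nM) with compound, 15 min RT. Step 2: substrate peptide 500 nM and SAM 20 uM, 2 h RT. Step 3: anti-H3K9me1 antibody and AlphaScreen beads, 10 min, then plate read.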
* hit, by the source's call; ? = inconclusive; . = not tested or not shown; [ ] = remark or other dose. Rows were chosen to be rich in hits. Some 12% of all compounds tested hit in one or more screens of this group. Calls follow the shape of the dose curve; as a rule, active = well fitted curve in the direction sought with a large enough effect; inconclusive = small, poorly fitted or top-dose-only effect, or another doubt; inactive = no such curve, though single readings can be large; an effect the other way counts as inactive or inconclusive. Potency is read from the fitted curve at half-maximal effect.

SMILES | BAZ2B block | HP1b chromo inh | L3MBTL1 block | JMJD2A Tudor | Sfp PPTase inh | G9a inh
CN(CC(=O)Nc1c(Cl)cccc1Cl)C(=O)Cc1ccc2c(c1)CCC2 | 5% | ? | 7% | -6% | . | 3.5µM*
CNC(=S)/N=C(\Nc1ccc(C)cc1)c1ccccc1 | -34% | -13% | . | -13% | 7.1µM* | .
FC(F)(F)c1cc(CCN2CCNC[C@H]2Cc2cccc3ccccc23)cc(C(F)(F)F)c1 | 50µM* | -11% | -6% | ? | . | ?
NC(=O)CCn1c2ccccc2c2ccccc21 | -22% | 20% | 2% | -13% | 10% | ?
O=C1c2ccccc2C(Nc2ccc3c(c2)OCCO3)N1c1ccccn1 (stereo not drawn) | ? | -25% | -10% | ? | 8% | -42%[59 µM]
COc1ccc(OC)c2[nH]c(C(=O)O)cc12 | -1% | -6% | -8% | 89µM* | -3% | ?
CSc1ccccc1NC(=O)CNCCCN1CCOCC1 | 56µM* | -26%[57 µM] | 4% | 0.11µM* | ? | 3.5µM*
Cc1cccnc1NC(=S)Nc1ccc(Cl)c(Cl)c1 | -34% | 28% | -6% | -13% | 14µM* | -49%
CC(O)CNc1nc(N)[nH]c(=O)c1N=Nc1ccccc1 (stereo not drawn) | . | 10% | . | -34% | . | .
CCCN1C(=O)c2cc(C(=O)Nc3ccc(OC)cc3OC)ccc2C1Nc1ccc(OC)cc1OC (stereo not drawn) | ? | -20% | . | 28µM* | 7% | 22µM*
Cc1nc(C)c(C(=O)OCC(=O)NCCc2ccc(F)cc2)s1 | 7% | 16% | 2% | -18% | . | 40µM*
COc1cc(NS(=O)(=O)c2ccc(NC(=O)/C(=C\c3ccccc3OC)NC(=O)c3ccccc3)cc2)nc(OC)n1 | -3% | 27% | -2% | -30% | 10% | 20µM*
CCC(=O)c1ccc(OCC(=O)OCC(=O)Nc2cccc(S(=O)(=O)N3CCOCC3)c2)cc1 | . | 23% | . | -14% | . | .
Cc1ccc(C(=O)C2=C(O)C(=O)N(c3ncccn3)C2c2ccc(Cl)cc2)o1 (stereo not drawn) | 11% | 32% | ? | -36% | -16% | 10µM*
Cc1ccnc(NC(=O)CCS(=O)(=O)c2ccccc2)c1 | -36% | -17% | . | -16% | 16% | 79µM*
COc1ccccc1/C=C/C=N/n1c(-c2ccc(F)cc2)n[nH]c1=S | -16% | -1% | -15% | -23% | -16% | 4µM*
CO/N=C\CC(=O)Nc1ccc(Cl)cc1Cl | 7% | 3% | 9% | 14µM* | -7% | 10%[59 µM]
CCOC(=O)C1CCCN(C(=O)CCc2ccccc2)C1 (stereo not drawn) | -4% | 21% | -3% | -15% | 4% | 6%
COc1ccc(N2C(=O)CC(SCC(=O)O)C2=O)cc1 (stereo not drawn) | -2% | 34% | -3% | -9% | 9% | -20%[59 µM]
CC(NC(=O)C(NS(=O)(=O)c1cccs1)C(C)C)c1ccc(S(N)(=O)=O)cc1 (stereo not drawn) | 4% | 33% | 1% | -11% | . | 32%[12.7 µM]
CCC(C)NS(=O)(=O)c1ccc(NC(=O)CNCc2cccs2)cc1 (stereo not drawn) | . | -11% | . | 25µM* | . | .
CCOc1ccc(N2C(=O)/C(=C/c3ccccc3OCC(=O)OC)N(CC(=O)OC)C2=S)cc1 | -37% | 4%[57 µM] | -30% | -32% | 7% | ?
O=C(CO/N=C/c1ccc(OC(F)F)cc1)N1CCc2ccccc21 | 7% | 22% | -7% | -10% | -4% | -1%[59 µM]
COc1cccc(Cn2c(SCC(=O)N3CCN(c4ccc(F)cc4)CC3)nc3ccccc32)c1 | -2% | 4% | . | -10% | . | 3%[59 µM]
CCC(C)C(=O)Nc1nc(C)c(-c2csc(Nc3ccc(Cl)cc3)n2)s1 (stereo not drawn) | ? | -23% | -4% | ? | -23% | 2%[0.501 µM]
SMILES | BAZ2B block | HP1b chromo inh | L3MBTL1 block | JMJD2A Tudor | Sfp PPTase inh | G9a inh
CCN(CC)CCN(C(=O)c1ccc2c(c1)OCCO2)c1nc2cc(C)cc(C)c2s1 | ? | -27% | . | ? | ? | .
COc1cc(C(=S)N2CCCCC2)ccc1O | -2% | 16% | . | 0% | 45µM* | 50µM*
CCN1CCN(C(=O)CCN(CC(C)C)c2nc(-c3cccs3)nc3ccccc23)CC1 | . | . | . | -20% | . | .
COc1ccc(CCNC(=O)Cc2cccc(C(F)(F)F)c2)cc1OC | -7% | 37% | . | 5% | 13% | -3%
O=C(Nc1nc2c(Cl)ccc(Cl)c2s1)C1CC1 | -7% | 16% | 2% | -9% | 11% | .
CCCn1c(N)c(N(CCOC)C(=O)c2ccc(N(C)S(=O)(=O)c3ccc(C)cc3)cc2)c(=O)[nH]c1=O | ? | 5% | -10% | -9% | . | 1µM*
Clc1ccc2ccc3cccnc3c2n1 | 41% | -9% | . | -11% | 12% | 13%
CC(=O)N1CCCc2cc(S(=O)(=O)NC(C(=O)NC3CCCCC3)C(C)C)ccc21 (stereo not drawn) | -2% | 23% | 4% | -8% | -2% | 35µM*
CC1(C)S[C@@H]2[C@H](NC(=O)[C@H](NC(=O)N3CCN(S(C)(=O)=O)C3=O)c3ccccc3)C(=O)N2[C@H]1C(=O)O | . | . | . | . | -2% | -37%[12.7 µM]
Cc1cc(C)c(S(=O)(=O)Nc2ccncc2)cc1C | 2% | 27% | 7% | -3% | 1% | .
C[C@]12CCC3c4ccc(O)cc4CCC3C1CCC2=O (stereo partly drawn) | . | . | . | . | 5% | .
Cc1cc2nnc(SC(C)C#N)n2c2ccccc12 (stereo not drawn) | 6% | 3% | -12% | 10µM* | -5% | 3.2µM*
O=C(NCCc1ccccc1)c1nn(-c2ccc(F)cc2)nc1CO | 3% | 46% | . | -29% | . | 15%[59 µM]
COCCn1c(C)cc(/C=C2/NC(=O)N(c3cccc(Cl)c3)C2=O)c1C | -37% | 8% | -19% | -24% | 11% | 50µM*
C=CCn1c(-c2ccc(OC)cc2)nc2ccccc21 | -13% | 34% | 38% | 6% | 18% | -1%[12.7 µM]
CC(C)(C)c1ccc(-c2nnc3sc(-c4ccccn4)nn23)cc1 | ? | -6% | -3% | -26% | 45µM* | 32µM*
CC1(C)Cc2c(c(N3CCCC3)[nH]c(=S)c2C#N)CO1 | 12% | . | . | . | 40µM* | ?
CCOC(=O)c1ccc(-n2c(CCC(=O)O)ccc2-c2ccccc2)cc1O | 45µM* | -24% | . | -33% | . | 18µM*
Cc1nc(SCC(N)=O)c([N+](=O)[O-])[nH]1 | -22% | 15% | -2% | 40µM* | -19% | -3%
CCN1C(=O)[C@@H]2[C@@H](c3ccc(-c4ccc(F)cc4)c(OC)c3)N3CCC[C@@]3(C(=O)OC)[C@@H]2C1=O | . | 28% | -8% | ? | . | .
CCOC(=O)C(=NC(C)CC)NNc1ccc(Br)cc1 (stereo not drawn) | ? | -11% | -7% | ? | -3% | 13µM*
